{"source": "PubChem BioAssay (Tox21)", "note": "Results filed as inconclusive are left out. A call without a number means that no potency is given here. The source made the active and inactive calls. Unless noted, calls come from the whole dose curve; as a rule, active = well fitted cell-killing curve with a large enough effect in the repeat runs; inconclusive = weak or mixed curves; inactive = no such curve, though single readings can be large or run the other way."}
{"test_system": "not listed separately", "assay": "qHTS assay to identify small molecule agonists of the peroxisome proliferator-activated receptor delta (PPARd) signaling pathway - cell viability counter screen (AID 743211); note: nearly all actives have a fitted effect of over 55% in size", "conditions": "PPARd-bla HEK293H viability, CellTiter-Glo luminescence, 17 h; series mostly up to 62.6 µM", "in_short": "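Following 5 h plating at 37 C and 5% CO2, PPARd UAS-bla HEK293H cells took up test compounds for 17 h. Viability was quantified by luminescence 30 min after CellTiter-Glo addition at room temperature.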"}
{"smiles": "ClCCCN1CCN(c2cccc(Cl)c2)CC1", "Potency": "inactive"}
{"smiles": "CCCCC(=O)Cl", "Potency": "inactive"}
{"smiles": "CCCCCCI", "Potency": "inactive"}
{"smiles": "CC(C)[N+](=O)[O-]", "Potency": "inactive"}
{"smiles": "OC(c1ccccc1)(c1ccccc1)C1CCNCC1", "Potency": "inactive"}
{"smiles": "CC(Cl)(Cl)[N+](=O)[O-]", "Potency": "inactive"}
{"smiles": "C=C(C)CN(CC)c1c([N+](=O)[O-])cc(C(F)(F)F)cc1[N+](=O)[O-]", "Potency": "inactive"}
{"smiles": "CN1CCN(C(=O)O[C@H]2c3nccnc3C(=O)N2c2ccc(Cl)cn2)CC1", "Potency": "inactive"}
{"smiles": "CCCCCCBr", "Potency": "inactive"}
{"smiles": "COc1cccc(C(=O)NN(C(=O)c2cc(C)cc(C)c2)C(C)(C)C)c1C", "Potency": "inactive"}
{"smiles": "O=C1c2ccccc2C(=O)c2ccccc21", "Potency": "inactive"}
{"smiles": "Cc1ncc(CNC(=O)N(CCCl)N=O)c(N)n1", "Potency": "inactive"}
{"smiles": "COc1cc(OC)nc(Oc2cccc(Oc3nc(OC)cc(OC)n3)c2C(=O)O)n1", "Potency": "inactive"}
{"smiles": "CNC(=O)Oc1ccccc1C1OCCO1", "Potency": "inactive"}
{"smiles": "Cc1cc(C)nc(Nc2ccccc2)n1", "Potency": "inactive"}
{"smiles": "OCCBr", "Potency": "inactive"}
{"smiles": "O=C(Nc1ccccc1)c1ccccc1I", "Potency": "inactive"}
{"smiles": "CC(C)(C)NCC(O)c1cc(Cl)c(N)c(Cl)c1", "note": "(centres undefined)", "Potency": "inactive"}
{"smiles": "CC(N)=S", "Potency": "inactive"}
{"smiles": "O=[N+]([O-])c1ccc2c3c(cccc13)CC2", "Potency": "inactive"}
{"smiles": "CCOP(=O)(OCC)OP(=O)(OCC)OCC", "Potency": "inactive"}
{"smiles": "CCC(=O)C(CCN(C)C)(c1ccccc1)c1ccccc1", "Potency": "inactive"}
{"smiles": "C[C@@H]1CN(C2CCC(C#N)(c3ccc(F)cc3)CC2)CC[C@]1(C(=O)O)c1ccccc1", "note": "(some centres undefined)", "Potency": "inactive"}
{"smiles": "CS(=O)(=O)c1cc(C(F)(F)F)ccc1C(=O)c1cnoc1C1CC1", "Potency": "inactive"}
{"smiles": "COc1cc2c(cc1OC)[C@@]13CCN4CC5=CCO[C@H]6CC(=O)N2[C@H]1[C@H]6[C@H]5C[C@H]43", "Potency": "inactive"}
{"smiles": "CNC(=O)Oc1ccc(N(C)C)c(C)c1", "Potency": "inactive"}
{"smiles": "NC(=O)O", "Potency": "inactive"}
{"target": "Peroxisome proliferator-activated receptor delta (Homo sapiens) (UniProt Q03181)", "sequence (Q03181 whole entry, looked up)": "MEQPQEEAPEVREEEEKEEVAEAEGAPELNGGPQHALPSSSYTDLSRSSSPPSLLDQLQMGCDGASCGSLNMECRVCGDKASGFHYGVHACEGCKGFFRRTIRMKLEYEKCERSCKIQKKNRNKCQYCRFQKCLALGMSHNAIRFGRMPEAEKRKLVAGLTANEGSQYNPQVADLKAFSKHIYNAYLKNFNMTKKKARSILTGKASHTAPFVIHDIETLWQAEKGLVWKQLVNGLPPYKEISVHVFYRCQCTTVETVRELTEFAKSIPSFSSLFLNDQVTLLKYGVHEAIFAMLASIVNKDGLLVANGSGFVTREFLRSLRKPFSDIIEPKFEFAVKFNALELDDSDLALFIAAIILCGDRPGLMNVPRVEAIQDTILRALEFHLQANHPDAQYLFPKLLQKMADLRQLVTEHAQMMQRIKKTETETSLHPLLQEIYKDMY", "assay": "qHTS assay to identify small molecule agonists of the peroxisome proliferator-activated receptor delta (PPARd) signaling pathway (AID 743212; calls by dose curve)", "conditions": "HEK293H PPARd-UAS-bla, beta-lactamase FRET ratio, 17 h; series mostly up to 62.6 µM", "in_short": "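HEK293H UAS-bla reporter cells, human PPARd system; compounds delivered in DMSO after 5 h plating, then at 37 C. Beta-lactamase FRET read, 2 h RT substrate step.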"}
{"smiles": "ClCCCN1CCN(c2cccc(Cl)c2)CC1", "outcome": "inactive"}
{"smiles": "CCCCC(=O)Cl", "outcome": "inactive"}
{"smiles": "CCCCCCI", "outcome": "inactive"}
{"smiles": "CC(C)[N+](=O)[O-]", "outcome": "inactive"}
{"smiles": "CC(Cl)(Cl)[N+](=O)[O-]", "outcome": "inactive"}
{"smiles": "C=C(C)CN(CC)c1c([N+](=O)[O-])cc(C(F)(F)F)cc1[N+](=O)[O-]", "outcome": "inactive"}
{"smiles": "NC(=S)C(N)=S", "outcome": "inactive"}
{"smiles": "COc1cccc(C(=O)NN(C(=O)c2cc(C)cc(C)c2)C(C)(C)C)c1C", "outcome": "inactive"}
{"smiles": "O=C1c2ccccc2C(=O)c2ccccc21", "outcome": "inactive"}
{"smiles": "Cc1ncc(CNC(=O)N(CCCl)N=O)c(N)n1", "outcome": "inactive"}
{"smiles": "COc1cc(OC)nc(Oc2cccc(Oc3nc(OC)cc(OC)n3)c2C(=O)O)n1", "outcome": "inactive"}
{"smiles": "CNC(=O)Oc1ccccc1C1OCCO1", "outcome": "inactive"}
{"smiles": "O=[N+]([O-])c1cccc2cccnc12", "outcome": "inactive"}
{"smiles": "Cc1cc(C)nc(Nc2ccccc2)n1", "outcome": "inactive"}
{"smiles": "O=C(Nc1ccccc1)c1ccccc1I", "outcome": "inactive"}
{"smiles": "CC(C)(C)NCC(O)c1cc(Cl)c(N)c(Cl)c1", "note": "(centres undefined)", "outcome": "inactive"}
{"smiles": "CC(N)=S", "outcome": "inactive"}
{"smiles": "O=[N+]([O-])c1ccc2c3c(cccc13)CC2", "outcome": "inactive"}
{"smiles": "CCOP(=O)(OCC)OP(=O)(OCC)OCC", "outcome": "inactive"}
{"smiles": "CCC(=O)C(CCN(C)C)(c1ccccc1)c1ccccc1", "outcome": "inactive"}
{"smiles": "C[C@@H]1CN(C2CCC(C#N)(c3ccc(F)cc3)CC2)CC[C@]1(C(=O)O)c1ccccc1", "note": "(some centres undefined)", "outcome": "inactive"}
{"smiles": "N#CC(CCc1ccc(Cl)cc1)(Cn1cncn1)c1ccccc1", "note": "(centres undefined)", "outcome": "inactive"}
{"smiles": "CC1(C(=O)Nc2ccc(O)c(Cl)c2Cl)CCCCC1", "outcome": "inactive"}
{"smiles": "CC1CCC(=O)O1", "note": "(centres undefined)", "outcome": "inactive"}
{"smiles": "CS(=O)(=O)c1cc(C(F)(F)F)ccc1C(=O)c1cnoc1C1CC1", "outcome": "inactive"}
{"smiles": "CNC(=O)Oc1ccc(N(C)C)c(C)c1", "outcome": "inactive"}
{"smiles": "NC(=O)O", "outcome": "inactive"}
